Hit rate of the full screen: of about 290,000 compounds, about 150 (0.052%) were called active. This is one part of a sample in which actives are shown more often than they occur. Results with a measured potency or affinity are listed apart. A number with no mark means an inactive call.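 How the source made its calls: active means inhibition of at least 50% with at least 30 cells and total cytoplasm GFP at most 10,000,000; inconclusive means under 30 cells or total GFP of 10,000,000 plus; inactive means the rest.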

Chain of G-protein coupled receptor 35 (Homo sapiens) (Q9HC97 whole entry, looked up): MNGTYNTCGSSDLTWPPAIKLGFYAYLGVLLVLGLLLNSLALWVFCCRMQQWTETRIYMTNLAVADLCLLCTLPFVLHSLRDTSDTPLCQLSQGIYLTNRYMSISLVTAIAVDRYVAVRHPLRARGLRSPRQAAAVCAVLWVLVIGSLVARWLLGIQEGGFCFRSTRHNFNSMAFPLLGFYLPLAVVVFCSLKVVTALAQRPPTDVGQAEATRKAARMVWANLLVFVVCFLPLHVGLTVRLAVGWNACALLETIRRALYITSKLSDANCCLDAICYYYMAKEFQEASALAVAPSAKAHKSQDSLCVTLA

This test addresses G-protein coupled receptor 35 (Homo sapiens) (UniProt Q9HC97). Put plainly: GPR35 antagonists blocking zaprinast-driven arrestin recruitment, primary screen, imaging, U2OS, beta-arrestin-GFP, zaprinast agonist (AID 2058). Conditions: U2OS GPR35 beta-arrestin-GFP translocation imaging, zaprinast antagonism; at 10 µM; hits give high values. On the technique in general: Recruitment of arrestin is a read-out of receptor activation apart from second messengers.
For orientation: inhibition means the drop in the measured response relative to a control, in per cent. As for `CC(=O)N1CC=C2C(C#N)=C(N)C(C#N)(C#N)[C@H](c3ccoc3)[C@H]2C1`, the inhibition is 2.7%.
With `C=CCn1c(SCC(=O)N(C)C2CCS(=O)(=O)C2)nnc1-c1ccncc1` (stereo not given), the inhibition was 11.4%.
The same measure for `Fc1ccc(-[n+]2nc(Nc3ccccc3)sc2-c2ccc(OCc3ccccc3)cc2)cc1`: 8.3%; for `CCCCc1nc(SCC(=O)Nc2nnc(CCCC)s2)n[nH]1`: -13.1%; for `CN1C2C=C3C(C#N)=C(N)C(C#N)(C#N)[C@@H](c4ccsc4)[C@@H]3C1CC2` (stereo not given in full): -6.4%.
For `CCOC(=O)C1CCN(C(=O)CSc2ccccc2)CC1`, the inhibition is -1.8%.
Take `O=S(=O)(NCCSc1ccccc1)c1cccs1`: the inhibition was -13.8%.
The same measure for `COc1ccccc1N=Nc1ccc(N)c(C)c1`: 5.6%; for `Cc1ccccc1COc1ccc2oc(C)c(C(=O)O)c2c1`: -10.4%; for `O=C(CSc1nnc(-c2ccc(F)cc2)o1)c1ccc2c(c1)OCCO2`: 11.5%.
To `CCN1CCN(C(=O)c2ccccc2NC(=O)c2ccc(Cl)cc2)CC1` belongs 1%; to `Cc1cc(N2C(=O)C(O)=C(C(=O)c3ccc(C)o3)C2c2ccc([N+](=O)[O-])cc2)no1` (stereo not given), 4.2%.
Take `COc1cccc(/C=c2\s/c(=C/C(=O)c3ccc(C)cc3)[nH]c2=O)c1OC`: the inhibition is -9.9%.
Regarding `COc1cc(C(=O)Nc2ccc(C(N)=O)cc2)c([N+](=O)[O-])cc1OC`, the inhibition is 3%.
For `Cc1ccc(/C=C(\C#N)C(=O)NC(C)c2ccccc2)o1` (stereo not given), the inhibition was -5.7%.
`CC1=CC(=O)c2ccccc2C1=O`: the inhibition was 10.8%.
Regarding `Cc1ccc(CNC(=S)NC2CCCCC2)cc1`, the inhibition is -8.5%.
Turning to `CCCOc1ccc([C@@H]2C3CN(C(=O)OCC)CC=C3C(C#N)=C(N)C2(C#N)C#N)cc1OC` (stereo not given in full), the inhibition was 16.5%.
As for `COc1cc(-c2nc(Cc3c(F)cccc3Cl)no2)cc(OC)c1OC`, the inhibition is 7.3%.
To `O=C(CCN1C(=O)/C(=C/c2ccc3c(c2)OCO3)SC1=S)Nc1cccc(C(=O)O)c1` belongs -7.5%.
With `COC(=O)c1sc(S(=O)(=O)N2CCC(C)CC2)c(C(=O)OC)c1C`, the inhibition was 10.9%.
As for `Oc1ccc(C2=NN(c3ccccc3)C(c3ccc(F)cc3)C2)cc1` (stereo not given), the inhibition was 78.6% (active).
On to `CC(C)c1cc(=O)oc2c3c4c(cc12)CCCN4CCC3`, for which the inhibition was -1.4%.
Turning to `CCN1C(=O)/C(=C/C=C2/Sc3ccccc3N2CCO)SC1=S`, the inhibition was -15.5%.
The same measure for `CSc1nc2ccccc2cc1/C=C(\C#N)c1cccc(Cl)c1`: 3.7%.
On to `COc1ccc(S(=O)(=O)N2CCN(c3ccccn3)CC2)cc1OC`, for which the inhibition is 2.6%.
The same measure for `CC(=O)N1CCc2cc(S(=O)(=O)CCC(=O)N3CCN(c4ccccc4F)CC3)ccc21`: 6.2%; for `COc1ccc(N=C2S/C(=C\c3ccc(OCC(=O)O)cc3)C(=O)N2CCc2c[nH]c3ccccc23)cc1`: -10.9%; for `CCOC(=O)CC1C(=O)NCCN1C1CCCC1` (stereo not given): 9.7%.
To `N#CC(C#N)=C1C=C2C=C(N3CCCCC3)CCC2CC1` (stereo not given) belongs 11.2%; to `COc1ccc(N2CCN(C3CC(=O)N(Cc4ccccc4)C3=O)CC2)cc1` (stereo not given), 6.4%.
The same measure for `CC(C)c1ccc(C2C3CSCC=C3C(C#N)=C(N)C2(C#N)C#N)cc1` (stereo not given): -18.5%; for `CCOc1ccc(/C=C2/SC(=O)NC2=S)cc1`: 5.9%; for `CC(CCc1ccccc1)NC(=O)CCN1N=C(c2ccccc2)CCC1=O` (stereo not given): -14.8%.
For the compound `CCOC(=O)c1c(-c2ccccc2)csc1NC(=O)/C(C#N)=C/c1ccc(OC)c(OC)c1`, the inhibition was -10.8%.
Take `CCN1CC=C2C(C#N)=C(N)C(C#N)(C#N)[C@H](c3cccc(OC)c3OC)[C@H]2C1`: the inhibition was 100% (active).
On to `CC(C)COc1ccc(-c2nnc(-c3ccncc3)o2)cc1`, for which the inhibition is 2.8%.
To `Cc1ccc(Cn2ncc3c(N4CCN(C)CC4)ncnc32)cc1` belongs -0.4%.
Consider `Cn1c(=O)n(CC(=O)N2CCOCC2)c2ccccc21`, for which the inhibition is -9.9%.
For the compound `CC(C)(C)c1ccc2c(c1)C(=O)c1ccccc1C2=O`, the inhibition was -1.9%.
For the compound `COc1ccccc1NC(=O)Cn1c(=O)n(C)c(=O)c2sc3c(c21)COC(C)(C)C3`, the inhibition is 5.9%.
For `O=C(/C=C/c1c[nH]c2ccccc12)c1ccccc1`, the inhibition is -6.3%.
`CCOc1ccc(/C=N/NC(=O)Cc2csc(Nc3cccc(C(F)(F)F)c3)n2)c(OCC)c1`: the inhibition is -0.3%.
As for `Cc1ccc(-c2cc(-c3ccco3)c3c(N)c(C(=O)NN)oc3n2)cc1`, the inhibition was -7.6%.
As to `O=[N+]([O-])c1c(Nc2cccc(O)c2)cc(Cl)c2nonc12`, the inhibition was 35%.
With `CCC(=O)c1c[nH]c(C(=O)NCCc2ccccn2)c1`, the inhibition was -8%.
To `CCOc1ccccc1CN1CCN(Cc2cccc3nonc23)CC1CCO` (stereo not given) belongs 28.2%.
The same measure for `Cn1cc(/C=C/c2cc[n+](C)cc2)c2cc(F)ccc21`: 29.2%; for `CC(C)CNS(=O)(=O)c1ccc2c(c1)OCCO2`: 13.4%.
As for `N#Cc1cccc(NC(=O)NCCc2c[nH]c3ccccc23)c1`, the inhibition was -5.4%.
Take `CCOc1ccccc1/C=N/NC(=O)Cc1csc(Nc2cccc(C(F)(F)F)c2)n1`: the inhibition was 20%.
As to `Cc1nc(CC(=O)O)c(-c2ccccc2)s1`, the inhibition is -2.4%.
Turning to `C=CCSc1n[nH]c(-c2cccs2)n1`, the inhibition is 13.6%.
Turning to `O=C(CCN1C(=O)/C(=C/c2ccc(Cl)cc2)SC1=S)Nc1ccc(C(=O)O)cc1`, the inhibition is 6.4%.
For `N#Cc1c(C(F)(F)F)cc(-c2cccs2)nc1SCc1cccnc1`, the inhibition was -12.1%.
For `C/C(=N\NC(=O)c1cc(-c2ccc(C)s2)[nH]n1)c1ccncc1`, the inhibition is -6.8%.
For the compound `CCn1c(CNC(=O)c2ccc(Cl)cc2)nnc1SCC(=O)N1CCOCC1`, the inhibition is -15.6%.
As to `CCOCC(O)CS(=O)(=O)c1ccccn1` (stereo not given), the inhibition was -4.6%.
To `CCOc1ccc(C2C(C(=O)c3ccc(C)o3)=C(O)C(=O)N2c2nc(C)c(C(=O)OC)s2)cc1` (stereo not given) belongs 5.8%; to `CCC(NC(=O)NC1CCCCC1)c1ccccc1` (stereo not given), 103% (active).
For the compound `COc1cccc(C2N=C(c3ccccc3C)NO2)c1OC` (stereo not given), the inhibition is 13.2%.
Turning to `Cc1cccc(NC(=O)C2CCN(S(=O)(=O)c3cccc4nonc34)CC2)c1`, the inhibition is -1.2%.
Take `COc1ccc(/C=C2\SC(=S)N(CCCC(=O)Nc3ccc(O)cc3)C2=O)cc1`: the inhibition was 44.8%.
For the compound `COc1ccc(C(=O)/C=C/C(=O)N(CC(=O)NC2CCCCC2)CC2CCCO2)c(O)c1` (stereo not given), the inhibition was 69.1% (active).
For `CCCc1ccc(/C=C2\C(=O)c3ccccc3C(O)=C2C(=O)OCC)cc1`, the inhibition was 21.2%.
As to `Cc1ccc(C)c2c1[nH]c1ccccc12`, the inhibition is 15.5%.
Take `C=CCn1c(SCC(=O)Nc2ccc(Cl)cn2)nnc1C1CC1`: the inhibition is -2.5%.
As to `CC(O)CSc1nc2c(c(=O)n(C)c(=O)n2C)n1CCCc1ccccc1` (stereo not given), the inhibition was 18.8%.
With `O=C(CCN1C(=O)c2ccncc2C1=O)Nc1ccc(F)cc1`, the inhibition is 3.7%.
To `CCSC1=NSC2=NC(=O)/C(=C\c3coc4ccccc4c3=O)C(=N)N12` belongs 36.4%; to `CCOC(=O)c1c(-c2ccc(C)cc2)csc1NC(=O)/C(C#N)=C/c1ccc(O)c(OC)c1`, 2.7%.
On to `COc1ccc(S(=O)(=O)N2CCOC2CNC(=O)C(=O)NCCc2c[nH]c3ccccc23)cc1` (stereo not given), for which the inhibition was 4.5%.
For `CC1Sc2ccc(S(=O)(=O)CCC(=O)NCc3ccc(Cl)cc3)cc2NC1=O` (stereo not given), the inhibition was 7.8%.
Consider `O=C(NCc1nnc(SCc2ccc(F)cc2)n1-c1ccccc1)C12CC3CC(CC(C3)C1)C2`, for which the inhibition is -5.2%.
Regarding `CC(=O)Nc1cccc(NC(=O)Cc2ccc3ccccc3c2)c1`, the inhibition was 0.8%.
For the compound `CC(C)c1ccc(C(=O)NC(=S)Nc2ccc3[nH]c(=O)[nH]c3c2)cc1`, the inhibition is -6.7%.
For the compound `O=C(CCCN1C(=O)/C(=C\c2cccs2)SC1=S)Nc1cccc(C(=O)O)c1`, the inhibition is 0.3%.
With `CSc1ccc(C2c3[nH]c4ccccc4c3CCN2C(=O)c2ccnn2C)cc1` (stereo not given), the inhibition is -11.7%.
To `COc1ccc(/C=C/C(=O)NCC(=O)N/N=C/c2ccc(OC)cc2)cc1` belongs 9%.
`CCOC(=O)c1ccc(NC(=O)CCc2c(C)nc3ncnn3c2C)cc1`: the inhibition was 10.9%.
Regarding `NS(=O)(=O)c1ccc(CCNC(=O)CCCOc2ccccc2)cc1`, the inhibition is 3.9%.
The same measure for `CN1CC=C2C(C#N)=C(N)C(C#N)(C#N)[C@H](c3cccc(Cl)c3)C2C1` (stereo not given in full): 101% (active).
`CCN(CC)c1ccc2c(C)c(Cl)c(=O)oc2c1`: the inhibition is 8.4%.
For the compound `CC(C)C1=NN2C(=N)CC(=O)N=C2S1`, the inhibition was -12.3%.
On to `N=C1/C(=C\c2ccc(-c3ccc(C(=O)O)cc3)o2)C(=O)N=C2SC=C(c3ccccc3)N12`, for which the inhibition was 43%.
As to `O=C(Nc1ccc(C2=NCCN2)cc1)c1ccc(C(=O)Nc2ccc(C3=NCCN3)cc2)c([N+](=O)[O-])c1`, the inhibition was -3.6%.
With `O=C(/C=C\c1ccco1)c1ccc(NC(=O)c2ccco2)cc1`, the inhibition was 15.5%.
As for `O=C(COc1ccc(S(=O)(=O)N2CCCC2)cc1Cl)N1CCN(c2ccccc2)CC1`, the inhibition is -0.4%.
Turning to `CCS(=O)(=O)c1ncc(Cl)c(C(=O)Nc2ccc(S(=O)(=O)N3CCC(C)CC3)cc2)n1`, the inhibition was 27.7%.
Consider `Cc1cc(=O)cc(C)n1-c1ccc(Cl)cc1`, for which the inhibition was -8.7%.
